The full list was thinned out, with hits kept by preference.
LmPK inh: blocks Leishmania mexicana pyruvate kinase activity; purified LmPK, Kinase-Glo ATP luminescence, 1 h; Potency, µM (series often up to 57.5 µM), inactives show at the top dose activity change, negative = inhibition, usual class: inhibitors; 0.37% of 290,000 active; also: potency is read from the fitted curve at half-maximal effect; % is scaled to controls: 0 for no effect and ±100 for the full control effect
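Screened at intermediate enzyme activity to detect both inhibitors and activators: LmPK at 0.1 nM, with a 0.5 nM enzyme column as activation reference. PEP 0.5 mM, ADP 0.1 mM; ATP detected by luminescence after 1 h.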
CHX counter: counter-screen for Shiga toxin inhibitors: cycloheximide protein synthesis inhibition; cell reporter, cycloheximide protein synthesis inhibition counterscreen; max response, %; 12% of 300,000 active; AID 2314; in the data active = max response mostly above about 13%, no sharp cut-off; inactive = mostly below about 14%; also: read at 38.3 µM for the half of the compounds with a filed dose; 0% is about no effect
Giardia FBPA inh: blocks Giardia fructose-bisphosphate aldolase activity; Potency, µM (series often up to 59.6 µM), for inactives: top-dose activity, negative = inhibition, usual class: inhibitors; AID 2451; purified Giardia FBPA; 0.71% of 290,000 active; A8B2U2; also: potency is read from the fitted curve at half-maximal effect; % is scaled to controls: 0 for no effect and ±100 for the full control effect; nearly all actives have a fitted effect of over 55% in size
Target sequence (A8B2U2 whole entry, looked up): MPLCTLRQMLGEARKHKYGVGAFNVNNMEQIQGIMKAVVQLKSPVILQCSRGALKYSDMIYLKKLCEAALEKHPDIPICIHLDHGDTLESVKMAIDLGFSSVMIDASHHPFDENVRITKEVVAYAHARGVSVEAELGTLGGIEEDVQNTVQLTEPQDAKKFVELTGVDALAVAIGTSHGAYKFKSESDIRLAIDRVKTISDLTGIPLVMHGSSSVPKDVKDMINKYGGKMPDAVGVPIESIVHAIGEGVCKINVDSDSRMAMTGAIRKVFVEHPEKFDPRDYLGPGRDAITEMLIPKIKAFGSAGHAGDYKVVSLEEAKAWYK
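Giardia FBPA (40 nM reagent) was preincubated 10 min at RT with compound (up to 57.5 uM final), then substrate plus GAPDH/TPI/NAD/arsenate coupling system with diaphorase/resazurin was added; resorufin fluorescence (525/598 nm) was read after 20 min.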
Shiga inhibitor: inhibitors of Shiga toxin in Vero cells. Vero cells, Shiga toxin protein synthesis inhibition reporter. inhibition, % at 38.7 µM. 9.2% of 290,000 active; in the data active = inhibition mostly above about 28%, no sharp cut-off; inactive = mostly below about 43%; also: 0% is about no effect
TbPYK inhibitor: T. brucei pyruvate kinase inhibition. TbPYK enzyme, Kinase-Glo Plus ATP luminescence, 45 min. Potency, µM (titrated, usually from 76.8 µM), for the others: at the highest dose activity, negative = inhibition, actives largely listed as inhibitors. 0.12% of 410,000 active; also: potency is read from the fitted curve at half-maximal effect; % is scaled to controls: 0 for no effect and ±100 for the full control effect; nearly all actives have a fitted effect of over 50% in size
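ADP (130 uM final) triggers the TbPYK reaction after compound addition; incubation is 45 min at room temperature. Kinase-Glo Plus is then added and luminescence imaged. Normalized data are fitted to concentration-effect curves.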
RE007 growth inh: less growth of the S. pombe RE007 Vpr strain; 0.21% of 360,000 active; S. pombe RE007 Vpr strain, BacTiter-Glo ATP luminescence, 24 h; Potency, µM (doses to about 92.2 µM), for inactives: at the highest dose activity change, negative = less growth, most hits filed as inhibitors; active = well fitted falling curve with a large enough effect; inconclusive = small, poorly fitted or top-dose-only effect; inactive = no such curve, though single readings can be large or run the other way; also: potency is read from the fitted curve at half-maximal effect; % is scaled to controls: 0 for no effect and ±100 for the full control effect; nearly all actives have a fitted effect of over 50% in size
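Fission yeast strain RE007, carrying one chromosomally integrated HIV-1 vpr copy, was seeded at OD 0.01 in PMG+AL medium with 23 nL pinned compound. After 24 h at 30 °C and 99% humidity, viability was read by BacTiter-Glo luminescence.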
* hit, by the source's call; ? = inconclusive; nt = no result shown; + = active, no number; [ ] = another dose, or the depositor's remark. Unless noted, calls follow the shape of the dose curve; as a rule, active = well fitted curve in the direction sought with a large enough effect; inconclusive = small, poorly fitted or top-dose-only effect, or another doubt; inactive = no such curve, though single readings can be large; an effect the other way counts as inactive or inconclusive.

SMILES	LmPK inh	CHX counter	Giardia FBPA inh	Shiga inhibitor	TbPYK inhibitor	RE007 growth inh
COc1ccc(NC(=O)CCCn2nc(C)c3sc4ccccc4c3c2=O)cc1	nt	nt	nt	nt	-6%	nt
CN(Cc1ccco1)C(=O)C1CCN(c2nnc(-n3cccc3)s2)CC1	-1%	-4	2%	21	-4%	2%
CCN(CC)S(=O)(=O)c1cc(C(=O)N=c2sccn2C)ccc1OC	-7%	2	nt	7	-3%	-4%
Cc1ccc(N2CC(NC(=O)C3CC3)CC2=O)cc1C (stereo not given)	nt	nt	nt	nt	-1%	nt
O=c1c2ccccc2nnn1CSc1nnc(Nc2ccccc2)s1	-2%	-1	1%	-7	0%	12%
O=C(NC(=S)Nc1ccccc1)c1cccs1	-1%	60*	?	81*	1%	-13%
CC(=O)NC(CSC(CC(=O)c1ccco1)c1ccc(C)cc1)C(=O)O (stereo not given)	?	57*	-10%	105*	-5%	?
N[C@@H](Cc1cc(CP(=O)(O)O)cc(-c2ccccc2Cl)c1)C(=O)O	nt	6	?	24	nt	nt
CCN(CC(=O)Nc1c(F)cccc1F)C(=O)c1ccc(N2CCCC2=O)cc1	nt	nt	nt	nt	1%	10%
CC(=O)Nc1ccc(/C=N/Nc2nc3ccccc3[nH]2)cc1	-9%	50*	7%	62*	4%	-9%
Brc1c(-c2ccccc2)nc2n1Cc1ccccc1-2	-12%	52*	-1%	141*	3%	-21%
Cc1nc(NC(=O)c2ccc(F)cc2)sc1C(=O)Nc1ccc2c(c1)CCC2	-9%	7	-7%	16	10%	11%
COc1ccccc1NC1=CC(=O)CC(c2ccccc2)C1 (stereo not given)	-1%	-3	1%	-2	6%	29%
COc1ccc(Oc2ncc3nc(-c4cccs4)c(=O)n(C)c3n2)cc1	nt	nt	-11%	nt	2%	nt
O=C(O)c1ccc(/C=N/Nc2ccc(C(F)(F)F)cn2)cc1	-4%	35*	-6%	84*	-1%	9%
COc1ccc(CN2COc3ccc4c(-c5ccc(OC)cc5)cc(=O)oc4c3C2)cc1	nt	nt	nt	nt	-6%	nt
COc1ccc2oc(C(=O)NCCN3CCOCC3)c(C)c2c1OC	?	61*	nt	63*	3%	-3%
CC(C)(C)c1ccc(-c2cc(-c3ccccc3O)[nH]n2)cc1	1%	27*	-2%	59*	-3%	?
O=C(c1cc(-c2ccccc2O)on1)N1CCCCCC1	-2%	34*	0%	104*	0%	0%
O=C(CSc1nc2ncccc2[nH]1)NC1CCCC1	-3%	-2	?	-2	-9%	10%
CCOC(=O)/C(C#N)=C1/C(=O)N(Cc2ccccc2)c2ccccc21	-7%	-1	10µM*	-4	-1%	-9%
Cc1ccc(C(=O)NCCC(=O)N2CCOCC2)cc1	-10%	50*	nt	85*	0%	11%
COc1cccc(COc2ncnc3sccc23)c1	-5%	14	4%	-10	-3%	25%
CC1=C(C#N)C(NC(=O)c2ccccc2)(C(F)(F)F)C(=O)N1 (stereo not given)	nt	nt	nt	nt	6%	nt
CCC(C(=O)Nc1ccc(C(=O)OC)cc1)n1nc(-c2ccc(C)cc2)c2c(c1=O)CCCC2 (stereo not given)	nt	nt	nt	nt	2%	nt
SMILES	LmPK inh	CHX counter	Giardia FBPA inh	Shiga inhibitor	TbPYK inhibitor	RE007 growth inh
COc1cc(-c2nnc(CSc3nnc(Nc4ccc(Oc5ccccc5)cc4)s3)o2)cc(OC)c1OC	-5%	15*	2%	26	-16%	-12%
COc1cc(/C=C(/C(=O)c2cccs2)c2nc3ccccc3[nH]2)cc(OC)c1O	-12%	24*	?	91*	0%	-2%
Cc1cc2nc(C3CCCN(C(=O)NCc4ccccc4)C3)[nH]c2cc1C (stereo not given)	-2%	35*	nt	47	2%	-3%
CCSc1ncc(/C=N/Nc2ccc([N+](=O)[O-])cc2)n1C	-4%	25*	4%	55*	1%	-5%
O=C(Nc1nccs1)C(Br)C(Br)c1ccccc1 (stereo not given)	-9%	34*	-4%	69*	-27%	-26%
O=C(NC(=S)Nc1cccc(NC(=S)NC(=O)c2ccco2)n1)c1ccco1	2%	9	?	-1	4%	6%
COc1ccc(-c2cc([C@H]3[C@H]4C=CC[C@@H](C)[C@@H]4C(=O)N3Cc3ccccc3)ccc2F)cc1OC	-6%	22*	-7%	61*	3%	-6%
O=C(NCc1ccco1)c1cc(-c2cccs2)on1	5%	55*	3%	121*	5%	-7%
CCC(C(=O)N1CCN(c2ccccc2F)CC1)n1nc(C)c2sc3ccccc3c2c1=O (stereo not given)	nt	nt	nt	nt	-3%	nt
CC(C)(C)C(=O)COC(=O)c1c2c(nc3ccccc13)CCC2	-1%	6	-12%	-16	1%	-10%
O=C(O)c1ccc(N/N=C/c2ccc(OC(=O)c3ccccc3Cl)cc2)cc1	1%	21*	9%	19	-10%	15%
CN(C)CCN(C(=O)c1ccc(S(=O)(=O)N(C)c2ccccc2)cc1)c1nc2cc3c(cc2s1)OCO3	-5%	18*	nt	28	-14%	-4%
O=C(NC(=S)Nc1ccc(-c2nc3ncccc3o2)cc1)c1ccccc1F	4%	14	3%	3	-12%	-6%
Cc1ccc(-c2ccc(=O)n(CC(=O)NC(C)c3ccccc3)n2)cc1 (stereo not given)	nt	nt	nt	nt	-2%	nt
CCCn1c2ccccc2c2nnc(SCCN3CCOCC3)nc21	0%	-3	11%	-8	-9%	5%
Nc1c(C(=O)c2ccc(Cl)cc2)sc2nsc(SCCN3CCOCC3)c12	3%	6	?	19	-17%	18%
NS(=O)(=O)c1cccc(NC(=O)Nc2ccc(Cl)cc2)c1	-1%	36*	-6%	87*	-1%	-20%
N/C(=N\OC(=O)Oc1ccccc1)c1cccc([N+](=O)[O-])c1	1%	7	-1%	-7	4%	12%
Clc1ccccc1OCc1nc(-c2ccc(Br)o2)no1	5%	54*	-4%	70*	4%	0%
O=C(NCc1ccncc1)C1COc2ccccc2O1 (stereo not given)	-4%	-4	5%	-13	-1%	-7%
COc1ccc(Cl)c2c1[nH]c1nc(SCc3ccccn3)nnc12	-4%	41*	-9%	89*	-1%	-28%
Cc1ccc(NC(=O)Nc2cccc([N+](=O)[O-])c2)cc1F	0%	31*	-1%	54*	-6%	1%
Cc1c(C(=O)Nc2ccc(F)cc2)oc2ccc(S(=O)(=O)N3CCCCCC3)cc12	nt	nt	nt	nt	-7%	nt
N=c1oc2ccc(Cl)cc2cc1C(=O)Nc1ccc(F)cc1	9%	24*	1%	44*	-4%	-10%
O=C(CC1CCCCC1)NC1CCCC1	-14%	19*	5%	26	-2%	-2%
O=C(O)c1ccc(-n2cc(-c3cc4ccccc4oc3=O)[nH]c2=S)cc1	?	32*	-21%	64*	?	-13%
S=C(N/N=C1\CCc2ccccc21)NC1CCCCC1	-2%	32*	-1%	112*	0%	-17%
